Shown is part of a subset that was picked to be rich in hits.
OvCa metastasis = blocks SKOV3ip1 adhesion and invasion in omental model; SKOV3ip1-GFP adhesion/invasion on 3D omental model, fluorescence; Potency, µM (highest dose often 45.8 µM), without a hit: at the highest dose activity change, negative = inhibition, actives largely listed as inhibitors; actives 0.1% (n = 46,000); AID 1963576;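 further: potency means the concentration at half of the fitted maximal effect; plate controls were DMSO wells for no effect and tomatine positive control wells for full effect; nearly all actives have a fitted effect of over 65% in size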
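Primary human omental fibroblast/mesothelial 3D culture pre-formed 48 h. SKOV3ip1-GFP cells added with compounds (0.36-46 umol/L), incubated 2 h RT/16 h 37 C, fixed; GFP cells quantified at 488/509 nm.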
FH mod = Identification of activators of human fumarate hydratase by quantitative high-throughput screening; FH coupled MDH/diaphorase resazurin fluorescence, 15 min; Potency, µM (titrated, usually from 79.9 µM), for inactives: top-dose activity change, negative = inhibition, actives largely listed as inhibitors; actives 0.22% (n = 54,000); further: potency means the concentration at half of the fitted maximal effect; on the % scale 0 is the no-effect control and ±100 the full control effect; the screen sought activators but most active calls are inhibition curves; nearly all actives have a fitted effect of over 45% in size
NTMT1 inh = NTMT1 methyltransferase inhibition; Q9BV86; NTMT1 MTase-Glo SAH luminescence, purified enzyme; Potency, µM (titrated, usually from 114 µM), inactives show top-dose activity change, negative = inhibition, hits mostly inhibitors; actives 2.5% (n = 59,000);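 further: potency means the concentration at half of the fitted maximal effect; plate controls were DMSO vehicle for no effect and no enzyme for full effect; nearly all actives have a fitted effect of over 65% in size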
Target sequence (Q9BV86 whole entry, looked up): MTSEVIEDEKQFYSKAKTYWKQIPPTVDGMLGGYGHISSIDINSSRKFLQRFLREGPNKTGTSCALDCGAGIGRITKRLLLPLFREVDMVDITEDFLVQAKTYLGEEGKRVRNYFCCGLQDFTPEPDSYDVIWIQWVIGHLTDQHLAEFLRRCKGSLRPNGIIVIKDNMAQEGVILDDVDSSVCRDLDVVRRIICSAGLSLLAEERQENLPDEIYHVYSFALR
p53null 39C kill = selectivity test: cytotoxicity in p53 null cells, nonpermissive temperature. AID 904. actives 0.97% (n = 55,000). H1299 p53-null (neo) cells, 39C, ATPlite viability, 24 h. Potency, µM (top dose mostly 46.1 µM), inactives show at the highest dose activity, negative = cell killing, hits mostly cytotoxic;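 further: potency means the concentration at half of the fitted maximal effect; 0% = DMSO only and -100% = full killing by 100 µM tamoxifen; nearly all actives have a fitted effect of over 50% in size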
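ATP-luminescence viability readout (ATPlite, 20 min RT) after 24 hr compound treatment at 39C of H1299-neo or H1299-p53A138V cells; titration up to 46 uM; normalized to DMSO and 100 uM tamoxifen; Hill-fit AC50.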
p53null 32C tox = selectivity test: cytotoxicity in p53 null cells, permissive temperature | H1299-neo p53 null cells, ATP luminescence, 24 h, 32C | actives 0.62% (n = 55,000) | Potency, µM (doses to about 46.1 µM), inactives show at the highest dose activity change, negative = cytotoxicity, most hits filed as cytotoxic;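 further: potency means the concentration at half of the fitted maximal effect; 0% = DMSO only and -100% = full killing by 100 µM tamoxifen; nearly all actives have a fitted effect of over 55% in size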
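Luminescent ATP readout gave cell viability of p53-null H1299-neo cells after a 24 h compound exposure at the permissive 32C. Titrations ran up to 46 uM, and AC50s were fitted with the standard Hill equation.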
DYRK1A inh = inhibitors of human DYRK1A kinase | shares compounds with NTMT1 inh | recombinant DYRK1A, Kinase-Glo ATP depletion luminescence | Potency, µM (highest dose often 76.9 µM), for inactives: at the highest dose activity change, negative = inhibition, usual class: inhibitors | actives 80% (n = 100)
Sfp qHTS opt = inhibitors of Bacillus subtilis Sfp PPTase, optimization followup; shares compounds with NTMT1 inh; purified Sfp PPTase enzyme activity, qHTS; Potency, µM (series often up to 114 µM), for inactives: at the top dose activity change, negative = inhibition, most hits filed as inhibitors; actives 78% (n = 230); AID 540350
Bsub HM489 growth = reduces growth of B. subtilis HM489 strain | actives 50% (n = 220) | Potency, µM (top dose mostly 114 µM), for the others: at the highest dose activity change, negative = inhibition, usual class: inhibitors | shares compounds with NTMT1 inh | B. subtilis HM489 (acpS-) growth, BacTiter-Glo, 5 h | AID 540353
Sfp gel opt = inhibits B. subtilis Sfp PPTase in gel assay | AID 540355 | shares compounds with NTMT1 inh | purified Sfp PPTase, gel-based product detection | actives 54% (n = 220) | Potency, µM (titrated, usually from 250 µM), for inactives: at the highest dose activity change, negative = inhibition, hits mostly inhibitors
Sfp SAR2 = inhibitors of Bacillus subtilis Sfp PPTase, SAR round 2 | shares compounds with NTMT1 inh | purified Sfp enzyme, PPTase activity, qHTS | Potency, µM (doses to about 57.1 µM), for the others: at the highest dose activity change, negative = inhibition, most hits filed as inhibitors | actives 87% (n = 230) | AID 602370
HSD17B4 inh = inhibits human HSD17B4, off-target for HPGD inhibitors; shares compounds with NTMT1 inh; purified HSD17B4, estradiol/NAD+, NADH fluorescence; Potency, µM (top dose mostly 57.1 µM), without a hit: top-dose activity change, negative = inhibition, usual class: inhibitors; actives 10% (n = 230)
ALDH1A1 counter = ALDH1A1 (human) inhibition, HPGD counter-screen; Potency, µM (top dose mostly 57.1 µM), for inactives: at the top dose activity change, negative = inhibition, hits mostly inhibitors; shares compounds with NTMT1 inh; actives 93% (n = 230); recombinant ALDH1A1, NADH fluorescence, propionaldehyde/NAD+; AID 743195
NNMT inh = counter-screen for NTMT1 inhibitors: human NNMT inhibition | shares compounds with NTMT1 inh | Potency, µM (top dose mostly 57.1 µM), for inactives: top-dose activity, negative = inhibition, hits mostly inhibitors | NNMT MTase-Glo luminescence, SAH detection | actives 10% (n = 120) | AID 1645878
Target sequence (P40261 whole entry, looked up): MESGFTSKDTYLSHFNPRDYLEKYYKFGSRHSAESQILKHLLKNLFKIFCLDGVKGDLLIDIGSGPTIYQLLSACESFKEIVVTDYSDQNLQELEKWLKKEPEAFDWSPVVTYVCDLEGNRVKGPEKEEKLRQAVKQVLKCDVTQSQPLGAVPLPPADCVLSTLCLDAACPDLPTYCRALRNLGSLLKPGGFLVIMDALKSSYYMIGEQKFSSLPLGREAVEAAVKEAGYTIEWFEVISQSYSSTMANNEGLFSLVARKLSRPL
* hit, by the source's call; ? = inconclusive; / = not tested or not shown; [ ] = remark or other dose. The call rests on the fitted dose curve; in most records, active means well fitted curve in the direction sought with a large enough effect; inconclusive means small, poorly fitted or top-dose-only effect, or another doubt; inactive means no such curve, though single readings can be large; an effect the other way counts as inactive or inconclusive.

SMILES	OvCa metastasis	FH mod	NTMT1 inh	p53null 39C kill	p53null 32C tox	others
COc1ccc2c(c1)CCc1c(C(=O)Nc3ccccc3C(F)(F)F)noc1-2	1.4%	/	/	-17.6%	-10.9%
CCCCN(C)CCCNC(=O)C1CCN(S(=O)(=O)CC)CC1	?	0.1%	-5.7%	-1.6%	-6.0%
CC(=O)OCC1=CCC2C(C)(C)CCCC2(C)C12CCC(C)(CC(=O)O)O2 (centres undefined)	/	0.4%[53.3 µM]	10.4%[29.8 µM]	/	/
C=CCc1cccc(CNc2ccc(S(=O)(=O)Nc3nccs3)cc2)c1O	/	/	8.6%	/	/
CC(=O)N[C@@H](CC(C)C)C(=O)N[C@@H](CCC(=O)O)C(=O)N[C@@H](CCC(=O)O)C(=O)N[C@@H](CC(=O)O)C(=O)Nc1ccc2c(C(F)(F)F)cc(=O)oc2c1	/	8.6%	-3.8%[57.5 µM]	/	/	NNMT inh=-8.7%
Nc1ccc(C(=O)Nc2cccc(-c3nc(N4CCOCC4)c4oc5ncccc5c4n3)c2)cn1	3.4%	-10.1%	10.7%	/	/	NNMT inh=-17.8%
O=C(NOCC(O)CO)c1ccc(F)c(F)c1Nc1ccc(I)cc1F (centres undefined)	/	0.2%	-2.8%[57.5 µM]	/	/
C[C@@H]1C(=O)O[C@H]2[C@H]1CC[C@@]1(C)C(=O)C=C[C@](C)(O)[C@H]21	/	1.1%	9.6%[57.5 µM]	/	/
COc1cc(C2c3c(-c4c(C)cc(C)cc4O)n[nH]c3C(=O)N2Cc2ccco2)cc(OC)c1OC (centres undefined)	-0.1%	-8.1%	13.9%	-13.2%	0.1%
COc1ccccc1NC(=O)Nc1ccc2ccccc2c1	/	?	-9.1%[57.5 µM]	/	/	NNMT inh=-14.0%
CCOc1ccc(-c2cc(C(=O)N3CCN(c4cccc(C)c4)C(C)C3)c3ccccc3n2)cc1 (centres undefined)	-27.9%	-37.7%	-7.7%	8.7%	?
COc1ccc2cc3c(NC(=O)c4ccco4)nn(C)c3nc2c1	/	-8.4%	-11.4%[57.5 µM]	/	/	NNMT inh=-12.0%
FC(F)(F)c1cccc(N2CCN(C(=S)Nc3ncnc4ccccc34)CC2)c1	/	/	?	/	/	Sfp qHTS opt=?;Bsub HM489 growth=5.91µM*;Sfp gel opt=?;Sfp SAR2=9.13µM*;HSD17B4 inh=?;ALDH1A1 counter=6.81µM*
CCc1c(C(=O)NNC(=O)[C@@H](O)c2cc(F)cc(F)c2)ccc(O)c1C	/	0.6%	17.5%	/	/
N#C/C(=C1/Nc2ccccc2S1)c1ccnc(OCc2ccc(CN3CCOCC3)cc2)n1	/	/	-7.9%	/	/
c1nc(NCCc2cnc[nH]2)c2cc(-c3ccoc3)ccc2n1	/	/	-2.0%	/	/	DYRK1A inh=4.12µM*
CCOC(=O)c1ccoc1-c1ccc2ncnc(NCCc3cnc[nH]3)c2c1	/	/	-8.7%	/	/	DYRK1A inh=?
C[C@@H](Oc1cc(-c2cnn(C3CCNCC3)c2)cnc1N)c1c(Cl)ccc(F)c1Cl	-15.8%	-8.0%	17.8µM*	/	/	NNMT inh=?
O=S(=O)(c1ccccc1)c1nc(-c2ccc(F)cc2)oc1NCc1ccccc1	-8.9%	-21.6%	4.8%	-0.3%	11.2%
NC(=O)C1CCN(c2nc(-c3ccc(-c4ccccc4)cc3)cs2)CC1	/	/	-9.1%	/	/
Cc1cc(C)nc(NC(=S)N2CCN(S(=O)(=O)c3cccc(C(F)(F)F)c3)CC2)c1	/	/	?	/	/	Sfp qHTS opt=2.35µM*;Bsub HM489 growth=?;Sfp gel opt=-29.3%;Sfp SAR2=0.81µM*;HSD17B4 inh=-18.5%;ALDH1A1 counter=21.5µM*

Source: PubChem BioAssay
